Test results taken from PubChem BioAssay (NCI).
This is part of a sample that, as a whole, favours compounds with a hit. Of some 83,000 tested, about 20% had one in any assay.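 How to read the values: 0–100, growth inhibition (40 = 60% inhibited); 0, no net growth; -100 to 0, cell death (-40 = 40% of starting cells died; -100 = all dead).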 The source made the active and inactive calls. The calls were made as follows: active = growth percent below 10; inactive = the rest.

How the values were obtained:
Assay in all cases: NCI-60 one-dose screen, 48 h (100 = growth as untreated, 0 = no growth, -100 = all killed)
Settings in all cases: 10 µM unless noted
T-47D breast = test system: T-47D breast
BT-549 breast = test system: BT-549 breast
MDA-MB-435 melanoma = test system: MDA-MB-435 melanoma
SW-620 colon = test system: SW-620 colon
MCF7 breast = test system: MCF7 breast
HCT-116 colon = test system: HCT-116 colon
HCC-2998 colon = test system: HCC-2998 colon
KM12 colon = test system: KM12 colon

Measured: growth

COc1cc(/C=C2\C(=O)Nc3ccccc32)ccc1OCc1ccc(F)cc1
inactive: T-47D breast 107% | BT-549 breast 116% | MDA-MB-435 melanoma 103% | SW-620 colon 106% | MCF7 breast 87.8% | HCT-116 colon 107% | HCC-2998 colon 119% | KM12 colon 101%

CNC(=O)c1cc(-c2ccc(NS(=O)(=O)c3ccc(C)cc3)cc2)nc2cccnc12
inactive: T-47D breast 98% | BT-549 breast 110% | MDA-MB-435 melanoma 109% | SW-620 colon 107% | MCF7 breast 72.9% | HCT-116 colon 111% | HCC-2998 colon 108% | KM12 colon 101%

Cc1ccc(-c2nnc(SCc3ccc(O)c4ncccc34)n2-c2ccccc2)cc1
inactive: BT-549 breast 18.4% | SW-620 colon 12.9% | HCC-2998 colon 22.3%
active: T-47D breast 5.79% | MDA-MB-435 melanoma 9.9% | MCF7 breast 4.47% | HCT-116 colon 6.12% | KM12 colon 2.4%

COc1ccccc1N1CCN(C2=CC(=O)C(C)=C(C)C2=O)CC1
inactive: T-47D breast 91.1% | BT-549 breast 104% | MDA-MB-435 melanoma 106% | SW-620 colon 105% | MCF7 breast 83.5% | HCT-116 colon 106% | HCC-2998 colon 110% | KM12 colon 105%

CCNC(=O)N1CCc2cc(OC)c(OCCc3ccc(OC)cc3)cc2C1c1ccc(OC)cc1C (stereo not given)
inactive: T-47D breast 42.3% | BT-549 breast 22.9% | MDA-MB-435 melanoma 11.4% | SW-620 colon 21.9% | MCF7 breast 21.5% | HCT-116 colon 10.5% | HCC-2998 colon 19.5% | KM12 colon 24.1%

O=C(NCCN1CCCC1)c1ccc(-c2nc3ccc4[nH]ncc4c3c3c2CCCC3)cc1
active: BT-549 breast -33.4% | SW-620 colon 1.5% | MCF7 breast -9.45% | HCT-116 colon 1.82% | HCC-2998 colon -1.05% | KM12 colon 1.12%
inactive: T-47D breast 23% | MDA-MB-435 melanoma 12.3%

CCO/C=N/C1=C(C#N)C(c2ccc(F)cc2)c2sc3c(CC)cccc3c2O1 (stereo not given)
active: MDA-MB-435 melanoma -12.9%
inactive: T-47D breast 42.7% | BT-549 breast 27.7% | SW-620 colon 30.1% | MCF7 breast 14.8% | HCT-116 colon 16.2% | HCC-2998 colon 15.6% | KM12 colon 14.8%

CS(=O)(=O)c1ccc(-n2cc(/C=N/O)c(-c3ccccc3)n2)cc1
inactive: T-47D breast 59.1% | BT-549 breast 60.7% | MDA-MB-435 melanoma 85.9% | SW-620 colon 104% | MCF7 breast 21.5% | HCT-116 colon 92.1% | HCC-2998 colon 95.4% | KM12 colon 96.9%

O=C(Cn1c(-c2ccccc2)nc2cc(Cl)c(Cl)cc21)N=Nc1c(O)[nH]c2ccc(Cl)cc12
inactive: T-47D breast 61.5% | BT-549 breast 56.2% | MDA-MB-435 melanoma 83.2% | SW-620 colon 81.9% | MCF7 breast 71.8% | HCT-116 colon 53.4% | HCC-2998 colon 86% | KM12 colon 73.8%

NC(N)=Nc1ccc(Oc2cccc(Oc3ccc(Cl)c(C(F)(F)F)c3)c2)cn1
active: T-47D breast 8.88% | MDA-MB-435 melanoma -86.8% | SW-620 colon -76.7% | MCF7 breast -70.6% | HCT-116 colon -91.5% | HCC-2998 colon -80.6% | KM12 colon -89.6%
inactive: BT-549 breast 73.9%

CCOC(=O)c1c(Nc2ccccc2)nn2c(-c3cccs3)ccnc12
inactive: T-47D breast 79.2% | BT-549 breast 109% | MDA-MB-435 melanoma 87.5% | SW-620 colon 88.7% | MCF7 breast 90.5% | HCT-116 colon 78% | HCC-2998 colon 100% | KM12 colon 82.1%

ClC(Cl)c1nc(-c2ccco2)n2nc(-c3ccccc3)cc2n1
active: SW-620 colon 8.35% | MCF7 breast 1.38% | HCT-116 colon 2.94% | HCC-2998 colon -53.5% | KM12 colon -27.4%
inactive: T-47D breast 32.8% | BT-549 breast 87.7% | MDA-MB-435 melanoma 24.9%

NC(N)=Nc1ccc(Oc2cccc(Nc3ccc(Cl)c(C(F)(F)F)c3)c2)cn1
inactive: T-47D breast 15.1% | BT-549 breast 16.5%
active: MDA-MB-435 melanoma -86.2% | SW-620 colon -69.8% | MCF7 breast -60.3% | HCT-116 colon -69.4% | HCC-2998 colon -86.1% | KM12 colon -81.8%

Cc1[nH]c(C(=O)Nc2ccccc2OCc2cccc(C(=O)N3CCC[C@@H](N)C3)c2)c(Cl)c1Cl
active: T-47D breast -55.2% | BT-549 breast -89.4% | MDA-MB-435 melanoma -96.6% | SW-620 colon -75.9% | MCF7 breast -77.5% | HCT-116 colon -82.1% | HCC-2998 colon -92.5% | KM12 colon -80%

O=S(=O)(NCCCNc1nccc(-c2[nH]c(-c3ccccc3)nc2-c2ccc(Cl)c(O)c2)n1)c1ccc(Br)cc1
inactive: T-47D breast 30% | BT-549 breast 40.3% | SW-620 colon 55.8% | MCF7 breast 19.5% | HCT-116 colon 14.5% | HCC-2998 colon 47.2% | KM12 colon 22%
active: MDA-MB-435 melanoma 2.09%

O=C(c1ccc(O)cc1)[C@@H]1CN[C@@]2(C(=O)Nc3ccccc32)[C@H]1c1ccc(F)cc1
inactive: T-47D breast 99.3% | BT-549 breast 79.7% | MDA-MB-435 melanoma 107% | SW-620 colon 105% | MCF7 breast 99% | HCT-116 colon 104% | HCC-2998 colon 113% | KM12 colon 102%

C#CCOC(=O)[C@@H]1CCCN1CC#C
inactive: T-47D breast 92.6% | BT-549 breast 95.2% | MDA-MB-435 melanoma 90.9% | SW-620 colon 96.7% | MCF7 breast 74.9% | HCT-116 colon 81.6% | HCC-2998 colon 96.7% | KM12 colon 91.5%

COc1c(N2CC3CCCNC3C2)c(F)cc2c(=O)c(C(=O)N/N=C/c3ccc(F)cc3)cn(C3CC3)c12 (stereo not given)
inactive: T-47D breast 96.1% | BT-549 breast 84.8% | MDA-MB-435 melanoma 91% | SW-620 colon 99.5% | MCF7 breast 75.9% | HCT-116 colon 67.9% | HCC-2998 colon 97.3% | KM12 colon 104%

CCNC(=O)N1CCc2cc(OC)c(OCCc3ccc(OC)cc3)cc2C1c1ccc(Cl)cc1C (stereo not given)
inactive: T-47D breast 57% | MDA-MB-435 melanoma 15.9% | SW-620 colon 21.4% | MCF7 breast 16.3% | HCC-2998 colon 17.1% | KM12 colon 16.5%
active: BT-549 breast -1.91% | HCT-116 colon 9.84%

COc1ccc(C2CC(c3cccc(Nc4nc(Cl)nc5cc(OC)c(OC)cc45)c3)=Nc3c(N)nc(N)nc3N2)cc1 (stereo not given)
inactive: T-47D breast 81.7% | BT-549 breast 81.4% | MDA-MB-435 melanoma 83.5% | SW-620 colon 74% | MCF7 breast 74.4% | HCT-116 colon 46.3% | HCC-2998 colon 83.4% | KM12 colon 57.1%

COc1ccc(/C=C/C(=O)c2cc(S(N)(=O)=O)c(OC)cc2OC)cc1
inactive: T-47D breast 50.3% | BT-549 breast 82.8% | MDA-MB-435 melanoma 53.3% | SW-620 colon 46.6% | MCF7 breast 44.3% | HCT-116 colon 65.1% | HCC-2998 colon 83.2% | KM12 colon 40.9%

O=C(CSc1nc2ccccc2c(=O)n1-c1ccccc1)Nc1cccc(C(=O)/C=C/c2ccccc2Cl)c1
inactive: T-47D breast 91.2% | BT-549 breast 118% | MDA-MB-435 melanoma 97.9% | SW-620 colon 91.7% | MCF7 breast 54.1% | HCT-116 colon 20.2% | HCC-2998 colon 108% | KM12 colon 100%

CCN1CCN(Cc2cn(-c3ccc(S(N)(=O)=O)cc3)nn2)CC1
inactive: T-47D breast 105% | BT-549 breast 130% | MDA-MB-435 melanoma 107% | SW-620 colon 106% | MCF7 breast 97.4% | HCT-116 colon 103% | HCC-2998 colon 106% | KM12 colon 104%

COc1cc2oc(-c3cccc(N)c3)cc(=O)c2c(OC)c1OC
inactive: T-47D breast 97.8% | BT-549 breast 116% | MDA-MB-435 melanoma 103% | SW-620 colon 112% | MCF7 breast 96.3% | HCT-116 colon 111% | HCC-2998 colon 110% | KM12 colon 103%

CCN(CC)c1ccc(NC2=C(Cl)C(=O)c3nc(C)ccc3C2=O)cc1
active: T-47D breast -36% | MDA-MB-435 melanoma -76% | SW-620 colon -29.3% | MCF7 breast -38.5% | HCT-116 colon -63.8% | HCC-2998 colon 9.75%
inactive: BT-549 breast 132% | KM12 colon 101%

COc1cccc(O)c1/C=C(/C)c1ccc2c(OC)cccc2[o+]1
inactive: T-47D breast 106% | BT-549 breast 95.7% | MDA-MB-435 melanoma 86.7% | SW-620 colon 96.7% | MCF7 breast 93.8% | HCT-116 colon 101% | HCC-2998 colon 110% | KM12 colon 101%

CN1CCN(c2ccc(/C=N/Nc3nc4ccccc4c(=O)n3-c3ccccc3)cc2)CC1
inactive: T-47D breast 92.6% | BT-549 breast 108% | MDA-MB-435 melanoma 104% | SW-620 colon 99.6% | MCF7 breast 93.3% | HCT-116 colon 99% | HCC-2998 colon 103% | KM12 colon 99.8%

C[C@@H]1C[C@H]2C(=O)O[C@@H](C)C(NC(=O)[C@H](Cc3cc(F)cc(F)c3)NC(=O)Nc3ccc(Cl)cc3F)C(=O)N3CCC[C@H]3C(=O)N3CCCC[C@H]3C(=O)N[C@@H](CO)C(=O)N2C1 (stereo not given in full)
active: HCT-116 colon 9.85%
inactive: T-47D breast 34.4% | BT-549 breast 35.3% | MDA-MB-435 melanoma 19.5% | SW-620 colon 39.9% | MCF7 breast 16.1% | HCC-2998 colon 26% | KM12 colon 42%

COc1ccc(-n2c(SCc3nnc(NC(=O)c4ccc(Br)cc4)s3)nc3cc(OC)c(OC)cc3c2=O)cc1
inactive: T-47D breast 112% | BT-549 breast 137% | MDA-MB-435 melanoma 87.5% | SW-620 colon 95.7% | MCF7 breast 85.6% | HCT-116 colon 96.2% | HCC-2998 colon 88.2% | KM12 colon 90.6%

O=S(=O)(NCCCNc1nccc(-c2[nH]c(-c3ccccc3)nc2-c2ccc(Cl)c(O)c2)n1)c1cccc(F)c1
inactive: T-47D breast 49.9% | BT-549 breast 59.7% | MDA-MB-435 melanoma 21.5% | SW-620 colon 92.5% | MCF7 breast 55.3% | HCT-116 colon 35.4% | HCC-2998 colon 101% | KM12 colon 60.5%
